About 16,000 (4.4%) of roughly 360,000 compounds were called active. Where a call stands in place of a potency, no number is given. About 9% were inconclusive and are not listed. Calls come from the whole dose curve; as a rule, active = well fitted inhibition curve with a large enough effect; inconclusive = small, poorly fitted or top-dose-only effect; inactive = no such curve, though single readings can be large or run the other way. The full list was thinned out, with actives kept by preference.
These molecules were tested against Bromodomain adjacent to zinc finger domain protein 2B (Homo sapiens) (UniProt Q9UIF8) (assay: qHTS Assay for Inhibitors of BAZ2B). Details: AlphaScreen BAZ2B-H3K14Ac peptide displacement; series mostly up to 114 µM.
Chain of Bromodomain adjacent to zinc finger domain protein 2B (Homo sapiens) (Q9UIF8 whole entry, looked up, the tested form may be a part): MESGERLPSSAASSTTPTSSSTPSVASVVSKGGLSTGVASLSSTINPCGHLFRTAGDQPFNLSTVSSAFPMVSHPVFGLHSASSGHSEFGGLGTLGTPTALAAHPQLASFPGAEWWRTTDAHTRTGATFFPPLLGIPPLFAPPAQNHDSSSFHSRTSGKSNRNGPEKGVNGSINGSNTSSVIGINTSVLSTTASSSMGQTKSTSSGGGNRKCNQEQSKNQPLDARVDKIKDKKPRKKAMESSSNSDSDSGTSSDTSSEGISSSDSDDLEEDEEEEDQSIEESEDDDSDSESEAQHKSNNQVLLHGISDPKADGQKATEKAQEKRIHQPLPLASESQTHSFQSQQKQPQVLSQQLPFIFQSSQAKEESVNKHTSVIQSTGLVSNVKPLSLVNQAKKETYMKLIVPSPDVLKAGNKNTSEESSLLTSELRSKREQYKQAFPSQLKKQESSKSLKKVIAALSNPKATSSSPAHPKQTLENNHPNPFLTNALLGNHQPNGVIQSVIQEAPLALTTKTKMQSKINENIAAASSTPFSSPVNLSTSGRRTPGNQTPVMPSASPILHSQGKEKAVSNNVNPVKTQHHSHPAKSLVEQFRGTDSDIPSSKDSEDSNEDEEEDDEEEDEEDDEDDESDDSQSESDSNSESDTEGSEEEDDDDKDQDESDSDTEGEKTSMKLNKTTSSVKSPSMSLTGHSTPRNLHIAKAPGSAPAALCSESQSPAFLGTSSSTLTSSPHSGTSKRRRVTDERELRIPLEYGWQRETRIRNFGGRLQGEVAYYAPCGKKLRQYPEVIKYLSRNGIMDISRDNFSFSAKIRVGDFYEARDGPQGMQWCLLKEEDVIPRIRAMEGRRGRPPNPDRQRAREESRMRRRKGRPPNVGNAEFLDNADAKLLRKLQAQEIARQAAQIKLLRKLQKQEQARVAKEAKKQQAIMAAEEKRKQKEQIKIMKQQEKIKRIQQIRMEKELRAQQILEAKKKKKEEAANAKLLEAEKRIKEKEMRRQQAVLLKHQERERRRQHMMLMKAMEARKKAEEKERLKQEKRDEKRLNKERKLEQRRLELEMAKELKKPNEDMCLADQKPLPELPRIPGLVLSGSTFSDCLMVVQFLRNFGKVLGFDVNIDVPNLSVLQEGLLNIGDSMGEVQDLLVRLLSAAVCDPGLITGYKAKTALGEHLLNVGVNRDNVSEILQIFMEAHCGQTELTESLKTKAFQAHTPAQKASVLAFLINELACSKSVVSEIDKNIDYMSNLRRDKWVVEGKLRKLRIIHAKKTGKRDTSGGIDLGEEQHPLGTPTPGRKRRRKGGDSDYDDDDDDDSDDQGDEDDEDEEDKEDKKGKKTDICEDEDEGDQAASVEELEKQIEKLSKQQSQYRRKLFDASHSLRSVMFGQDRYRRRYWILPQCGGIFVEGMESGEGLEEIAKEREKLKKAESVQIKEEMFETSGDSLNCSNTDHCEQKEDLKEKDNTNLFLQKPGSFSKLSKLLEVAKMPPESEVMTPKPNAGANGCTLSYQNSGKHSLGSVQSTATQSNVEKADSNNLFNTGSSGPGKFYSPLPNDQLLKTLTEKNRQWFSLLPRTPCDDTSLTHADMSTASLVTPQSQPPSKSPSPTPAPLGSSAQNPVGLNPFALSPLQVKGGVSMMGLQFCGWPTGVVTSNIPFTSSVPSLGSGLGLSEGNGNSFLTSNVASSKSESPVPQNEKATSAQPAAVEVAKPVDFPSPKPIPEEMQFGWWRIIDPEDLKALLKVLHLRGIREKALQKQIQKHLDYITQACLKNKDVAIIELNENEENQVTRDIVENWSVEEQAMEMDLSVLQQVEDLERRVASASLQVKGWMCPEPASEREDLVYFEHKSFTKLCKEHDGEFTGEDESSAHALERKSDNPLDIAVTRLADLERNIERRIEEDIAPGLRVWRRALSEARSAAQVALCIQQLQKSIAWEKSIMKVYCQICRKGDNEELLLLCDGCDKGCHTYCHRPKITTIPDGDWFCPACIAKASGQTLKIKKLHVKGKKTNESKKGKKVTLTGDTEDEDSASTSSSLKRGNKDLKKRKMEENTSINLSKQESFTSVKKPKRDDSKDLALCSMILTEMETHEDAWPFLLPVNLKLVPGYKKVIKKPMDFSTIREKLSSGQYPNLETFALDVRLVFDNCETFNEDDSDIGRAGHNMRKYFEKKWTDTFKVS
Summary of the method: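 Complex of BAZ2B and biotin-H3K14Ac (50 nM apiece) forms over 30 min at RT, then faces library compounds up to 110 uM for another 30 min; AlphaScreen beads added, 20 min dark incubation, luminescence read.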
With CCc1ccc(NC(=O)CCS(=O)(=O)c2cc3c(cc2Cl)NC(=O)CO3)cc1 the Potency was “inactive”.
CCCN(C(=O)Cn1cc(S(=O)(=O)N2CCN(c3ccccc3F)CC2)c2ccccc2c1=O)c1cccc(C)c1 was tested, and the Potency was “inactive”.
With COc1cc(OC)cc(C(=O)Nc2cc3nn(-c4ccccc4)nc3cc2Cl)c1 the Potency was “inactive”.
In the case of Cc1cccc(N2CCN(C(=O)c3cnc(N4CCCC4)nc3C)CC2)c1C, the Potency is reported as “inactive”.
In the case of Cc1ccc2oc3c(c(=O)c2c1)C(c1ccc([N+](=O)[O-])cc1)N(CCCN1CCOCC1)C3=O (centres undefined), the Potency is reported as “inactive”.
For CCOC(=O)c1cnc2c(C)cc(C)cc2c1Nc1ccc(N2CCOCC2)cc1, the Potency was 7.08 µM (active).
O=C(NCc1ccccc1Cl)C1CCN(S(=O)(=O)c2cccc3nonc23)CC1 was tested, and the Potency was “inactive”.
In the case of COc1ccc(C)cc1-n1c(-c2ccc(C)cc2)cc2c1CC(C)(C)CC2=O, the Potency is reported as “inactive”.
Cc1ccc(OCCSc2nc(-c3cccs3)nc3cc(=O)[nH]n23)cc1Cl was tested, and the Potency was 50.1 µM (active).
With COc1ccccc1CNC(=O)C(=O)NCC(c1ccco1)S(=O)(=O)c1ccc(F)cc1 (centres undefined) the Potency was “inactive”.
With Cc1ccc(C)c(N2C(=O)N(Cc3c(F)cccc3Cl)c3ccccc3S2(=O)=O)c1 the Potency was “inactive”.
With Cc1cnc(NC(=O)c2ccccn2)s1 the Potency was 35.5 µM (active).
For N#C/C(=C(\O)CCl)c1nnc2n1CCCCC2, the Potency was 79.4 µM (active).
With CC(C)(C)OC(=O)N1CCC(c2c(C(=O)N3CCN(c4cccc(Cl)c4)CC3)cnn2-c2cccc(Cl)c2)CC1 the Potency was “inactive”.
With COc1ccc(/C=C(/CC(=O)Nc2ccc(C)cc2)c2nc3ccccc3s2)cc1 the Potency was “inactive”.
COc1cc(CN2CC(C)CC(C)C2)cc([N+](=O)[O-])c1O (centres undefined) was tested, and the Potency was “inactive”.
In the case of CCOC(=O)c1ccc(NC(=O)C2CCN(S(=O)(=O)c3ccc4c(c3)CCCC(=O)N4)CC2)cc1, the Potency is reported as “inactive”.
In the case of COc1cccc(CNC(=O)Cn2ncn3c(cc4ccccc43)c2=O)c1, the Potency is reported as “inactive”.
For COc1ccc(OCc2n[nH]c(=S)n2N)cc1, the Potency was 56.2 µM (active).
CC(CCCc1ccccc1)NC(=O)c1nn(-c2ccc(Cl)cc2)nc1CO (centres undefined) was tested, and the Potency was “inactive”.
For COc1ccc2oc(=O)cc(CN3CCOCC3)c2c1, the Potency was “inactive”.
For CC(C)(C)OC(=O)N/N=C/c1cn(-c2ccccc2)nc1-c1cccnc1, the Potency was “inactive”.
For COCCn1c(SCC(=O)c2cc(C)ccc2C)nc2cc(C(=O)NC3CCCC3)ccc2c1=O, the Potency was “inactive”.
With Cc1nn(C(C)C(=O)NCCC2=CCCCC2)c(=O)c2nn(-c3ccccc3)c(C)c12 (centres undefined) the Potency was “inactive”.
COc1ccc(Cn2c(=O)n(-c3ccccc3C)c(=O)c3c4c(sc32)CN(C(C)=O)CC4)cc1 was tested, and the Potency was “inactive”.
With COc1ccc(-c2onc(C)c2C)cc1S(=O)(=O)NCc1cccs1 the Potency was “inactive”.
For Cc1oc(C)c2c(=O)cc(-c3ccc4c(c3)OCO4)cc(OC(=O)c3ccc(Cl)cc3)c12, the Potency was “inactive”.
With Cc1ccc(-n2ncc3c(N4CCC(C(N)=O)CC4)ncnc32)cc1 the Potency was “inactive”.
For COc1cc(OC)cc(C(=O)OCC(=O)Nc2ccc(F)cc2F)c1, the Potency was “inactive”.

Source: PubChem BioAssay AID504333 (National Center for Advancing Translational Sciences (NCATS), 2011)
Note: nearly all actives have a fitted effect of over 60% in size.
Potency is the fitted concentration of half-maximal effect.
